RORgamma inh = inhibitors of mouse ROR gamma transcriptional activity. Potency, µM (highest dose often 53.6 µM), most hits filed as inhibitors. P51450. Drosophila S2 Gal4-RORgamma UAS-luciferase reporter, 20 h. 310,000 tested, 5.4% active. AID 2551; also: nearly all actives have a fitted effect of over 60% in size
Target sequence (P51450 whole entry, looked up, the tested form may be a part): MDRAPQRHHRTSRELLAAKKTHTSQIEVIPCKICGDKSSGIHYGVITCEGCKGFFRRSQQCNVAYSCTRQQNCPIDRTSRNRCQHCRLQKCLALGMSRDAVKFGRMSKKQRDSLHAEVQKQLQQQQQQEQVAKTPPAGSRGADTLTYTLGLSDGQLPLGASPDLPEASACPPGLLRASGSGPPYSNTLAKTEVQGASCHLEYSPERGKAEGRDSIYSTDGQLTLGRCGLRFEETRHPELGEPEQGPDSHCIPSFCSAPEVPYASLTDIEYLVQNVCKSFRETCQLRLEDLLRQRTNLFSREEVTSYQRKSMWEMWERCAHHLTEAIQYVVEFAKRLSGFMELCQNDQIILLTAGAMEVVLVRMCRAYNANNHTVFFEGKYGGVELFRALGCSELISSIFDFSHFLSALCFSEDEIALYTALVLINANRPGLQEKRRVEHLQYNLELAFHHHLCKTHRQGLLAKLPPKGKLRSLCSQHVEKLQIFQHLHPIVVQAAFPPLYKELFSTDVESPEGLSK
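A Gal4/UAS one-hybrid system in insect cells: metallothionein-promoter Gal4–ROR gamma fusion plus Photinus luciferase reporter. Copper sulfate 700 uM final, 20 hr ambient incubation, luminescent detection after 10 min with reagent.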
VP16 counter = inhibits Gal4-VP16 luciferase reporter, ROR gamma counter-screen | 310,000 tested, 3.5% active | Drosophila S2 Gal4-VP16 UAS-luciferase, luminescence, 20 h | Potency, µM (highest dose often 53.6 µM), hits mostly inhibitors;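 also: Gal4-VP16 expression switched on by copper sulfate through the metallothionein promoter; nearly all actives have a fitted effect of over 50% in size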
TDP1 cell CPT = growth inhibition of DT40 Tdp1-/-;hTDP1 cells with camptothecin (screen for TDP1 inhibitors); 420,000 tested, 12% active; chicken DT40 Tdp1-/-;hTDP1 cells + 20 nM CPT, ATP luminescence, 48 h; Potency, µM (doses to about 46.2 µM), actives largely listed as inhibitors; also: nearly all actives have a fitted effect of over 55% in size
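Cell growth measured by CellTiter-Glo luminescence after a minimum 48 h, 37 C compound exposure with 20 nM CPT in Tdp1-knockout DT40 cells stably expressing hTDP1, seeded 400/well; qHTS titration format.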
TDP1 cell noCPT = qHTS for Inhibitors of human tyrosyl-DNA phosphodiesterase 1 (TDP1): qHTS in cells in absence of CPT | AID 686978, 2013 | 420,000 tested, 15% active | Potency, µM (doses to about 46.2 µM), usual class: inhibitors | DT40 Tdp1-/- hTDP1 cells, no CPT, ATP luminescence, 48 h; also: nearly all actives have a fitted effect of over 55% in size
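Stably hTDP1-transfected Tdp1-null chicken DT40 cells were treated with library compounds minus camptothecin and grown for at least 48 hr at 37 °C, after which cellular ATP was quantified by luminescence.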
ELG1 repair inh = ELG1-dependent DNA repair inhibition; HEK293T ELG1-luciferase reporter, luminescence, 16 h; DNA damage induced by 5-fluorouridine; Potency, µM (doses to about 46.1 µM), actives largely listed as inhibitors; 330,000 tested, 2.3% active; also: nearly all actives have a fitted effect of over 55% in size
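DMSO vehicle served as the neutral condition. Each well held 2,000 cells given 5-fluorouridine plus compound; after 16 hr at 37 °C/5% CO2, ONE-Glo was added and luciferase measured 30 min later.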
IL1B secr inh = inflammasome signaling inhibition, IL-1 beta readout; THP-1 LPS/ATP IL-1B secretion, AlphaLISA, 16 h; active compounds read low; activity change, % at 57.5 µM; 360,000 tested, 4.7% active; AID 743279; in the data active = activity change below about -50%; inconclusive = mostly about -30% to -49%
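THP-1 cells pretreated 1 hr with compounds (up to 57.5 uM final), then stimulated with LPS (250 ng/mL final) plus ATP (1.25 mM final); secreted IL-1B measured by AlphaLISA after 16 hr, decreased signal indicating inhibition.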
Numbers stand for hits; – = inactive; ? = inconclusive; · = not tested or not shown; [ ] = dose if it differs, or a comment. This is a sample that favours compounds with a hit; in the whole collection about 21% have one here. Unless noted, calls follow the shape of the dose curve; as a rule, active = well fitted curve in the direction sought with a large enough effect; inconclusive = small, poorly fitted or top-dose-only effect, or another doubt; inactive = no such curve, though single readings can be large; an effect the other way counts as inactive or inconclusive.

SMILES | RORgamma inh | VP16 counter | TDP1 cell CPT | TDP1 cell noCPT | ELG1 repair inh | IL1B secr inh
Cc1ccc(NC(=O)C2CCN(C(=O)c3cnn(-c4ccccc4)c3-n3cccc3)CC2)cc1C | · | · | 18µM | ? | · | ·
O=C(OCc1ccccc1)N1C=CCC[C@@H]1c1c(Cl)cccc1Br | · | · | ? | ? | · | –
Cc1ccccc1C[C@H](C(=O)O)N1C(=O)c2ccc(C(=O)O)cc2C1=O | – | – | · | · | · | ·
CCc1ccc(C2CC(=O)c3c([nH]c(C(=O)OC4CCC(C)CC4)c3C)C2)cc1 (stereo not drawn) | · | · | – | ? | · | ·
Cc1ccc2c(Cl)c(C(=O)Nc3cccnc3)sc2c1 | – | – | – | – | 8.2µM | –
Cc1cc(C)cc(N2C(=O)c3nccnc3C2=O)c1 | – | – | – | – | – | –
CCOc1ccc(OCC(=O)NCCS(=O)(=O)N2CCN(c3ccc(OC)cc3)CC2)cc1 | · | · | – | – | · | ·
Cc1cc(C)n2nc(-c3cccnc3)nc2n1 | – | – | – | – | – | –
CCN(C(=O)COC(=O)CN(C)S(=O)(=O)c1ccc(NC(C)=O)cc1)C1CCS(=O)(=O)C1 (stereo not drawn) | – | – | – | – | – | –
CCOc1ccccc1N1CC(C(=O)Nc2ccc(S(=O)(=O)N3CCCCC3)cc2)CC1=O (stereo not drawn) | · | · | 13µM | 13µM | – | –
CCN(c1ccccc1)S(=O)(=O)c1ccc(Cl)c(NC(=O)COC(=O)c2cc(O)c3ccccc3c2O)c1 | 10µM | 13µM | · | · | – | ·
COc1cc(C(CCN2CCCC2)c2c(OC)cc(OC)c3c(C)cc(=O)oc23)cc(OC)c1OC (stereo not drawn) | – | – | 13µM | 23.1µM | ? | –
Cc1ccc2c(c1)CN(C(=O)CC(c1ccccc1)c1ccco1)CC(C)O2 (stereo not drawn) | · | · | –[9.04 µM] | ? | · | ·
O=C(CCSc1nc(-c2ccco2)cc(C(F)(F)F)n1)NCc1ccccn1 | – | – | – | – | – | –
CCN(CC)CCCNc1oc(/C=C/c2ccc(OC)c(OC)c2)nc1C#N | · | · | – | ? | · | ·
N#C/C(=C\c1ccc[nH]1)C(=O)Nc1ccccc1F | – | – | – | – | ? | –
CCOc1ccc(CNC(=O)C2CCN(S(=O)(=O)c3cn(C)cn3)CC2)cc1 | · | · | – | – | · | ·
CC(C1CC1)N(Cc1ccccc1)C(=S)Nc1ccccc1Cl (stereo not drawn) | 10µM | ? | – | – | ? | –
CCOC(=O)Cc1csc(NC(=O)Nc2ccc(Cl)cc2)n1 | – | – | 21µM | 16µM | 18µM | –
Cc1ccccc1CSCC1Nc2ccc(C(=O)NCCc3ccccc3)cc2NC1=O (stereo not drawn) | · | · | ? | ? | · | –
O=C(CCCN1C(=O)/C(=C\c2cccs2)SC1=S)Nc1ccc(O)cc1 | ? | ? | 25.9µM | ? | ? | –
OC(CN1CCCCC1)Cn1c2ccc(Cl)cc2c2cc(Cl)ccc21 (stereo not drawn) | ? | ? | ? | 15µM | ? | ·
COc1cc(OC)c(OC)cc1/C=C/c1cc[n+](C)c2ccccc12 | · | · | 3.98µM | 2µM | · | ·
Cn1cc(-c2nc3cncnc3n(Cc3ccc(F)cc3)c2=O)c2ccccc21 | – | – | ? | – | · | ·
O=C(Cn1cc(SCc2ccc(C(F)(F)F)cc2)c2ccccc21)N1CCCCC1 | · | · | ? | 23.1µM | · | ·
SMILES | RORgamma inh | VP16 counter | TDP1 cell CPT | TDP1 cell noCPT | ELG1 repair inh | IL1B secr inh
Cc1ccc(-c2cnc(C(O)c3ccc(Cl)c(Cl)c3)[nH]2)cc1 (stereo not drawn) | · | · | ? | 15µM | · | –
CN(C)c1ccc(-c2nc(N(C)C)c3ccccc3n2)cc1 | – | – | ? | 23.1µM | · | ·
NCCCCCNC(=O)c1[nH]cnc1C(=O)N[C@@H](Cc1ccccc1)C(=O)OCc1ccccc1 | · | · | – | – | – | –
COc1ccc(C2C=C(c3ccccc3)Nc3nc(NS(=O)(=O)c4ccc(Cl)cc4)nn32)cc1 (stereo not drawn) | · | · | ? | 16µM | · | ·
CN(C)S(=O)(=O)c1cccc(C(=O)NCCc2ccccc2)c1 | – | – | – | – | ? | –
CCOc1ccccc1N1CC(C(=O)Nc2cccc(S(=O)(=O)N3CCCCC3)c2)CC1=O (stereo not drawn) | – | – | ? | 23.1µM | ? | –
COc1ccc(Nc2nnc(-c3ccc(C)c(S(=O)(=O)NCCO)c3)c3ccccc23)cc1C(N)=O | · | · | – | – | · | ·
